Screen size: about 320,000 compounds; about 160 (0.05%) were called active. Many of the other results were omitted from the sample, so actives are more common in it than they were. Unmarked numbers belong to inactive results. No stated cut-off is given here; in the data, active means inhibition above about 38%; inactive means the rest.
Biological target: Serine protease Rv3671c (Mycobacterium tuberculosis (strain ATCC 25618 / H37Rv)) (UniProt P9WHR9)
Test: Rv3671c serine protease inhibitors, primary screen, biochemical, fluorescence polarization, M. tuberculosis H37Rv (AID 2606);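 further: extracellular domain of Rv3671c used as enzyme; 0% = enzyme with DMSO and 100% = no enzyme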
Settings: at 5.96 µM; active compounds read high

Chain of Serine protease Rv3671c (Mycobacterium tuberculosis (strain ATCC 25618 / H37Rv)) (P9WHR9 whole entry, looked up, the tested form may be a part): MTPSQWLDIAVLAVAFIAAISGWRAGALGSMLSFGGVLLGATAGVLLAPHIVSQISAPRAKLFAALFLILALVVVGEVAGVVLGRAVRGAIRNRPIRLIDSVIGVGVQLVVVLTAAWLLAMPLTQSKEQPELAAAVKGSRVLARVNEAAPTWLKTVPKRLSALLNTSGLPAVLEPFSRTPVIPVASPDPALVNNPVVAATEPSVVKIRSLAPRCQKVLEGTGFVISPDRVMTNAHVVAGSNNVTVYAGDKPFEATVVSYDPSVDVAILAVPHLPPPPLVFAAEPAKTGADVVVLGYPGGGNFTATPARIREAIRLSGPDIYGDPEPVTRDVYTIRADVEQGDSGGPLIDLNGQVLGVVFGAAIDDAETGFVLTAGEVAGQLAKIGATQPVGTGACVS

Going from `CC(=O)N1Cc2ccccc2CC1C(=O)O` (stereo not drawn) to `O=C(COc1ccccc1Cl)N1CCCCCCC1`, the inhibition falls from -1.84% to -10.1%.

Going from `CCc1cccc(NC(=O)CCCN2C(=O)C(c3ccccc3)Oc3cccnc32)c1` (stereo not drawn) to `COC(=O)C1=C(C)N(C(C)c2ccccc2)C(=O)/C1=C\c1ccco1` (stereo not drawn), the inhibition rises from -9.9% to 4.05%.

First: Cc1cccc(C)c1NC(=O)N1CC=C(n2c(=O)[nH]c3ccccc32)CC1
Second: CN=C(c1ccccc1)c1c(C)cccc1C
The inhibition of the first is lower: 1.3% for the first, 10.9% for the second.

Compared with `Nc1nc(-c2sc3nc4c(cc3c2N)CCCC4)nc(N2CCOCC2)n1`, `O=C(NCc1ccccc1)c1ccc(CNc2c(N3CCCC3)c(=O)c2=O)cc1` is higher in inhibition: -3.34% for the first, 3.23% for the second.

Compared with `O=C(NCCN1CCOC1=O)C1CCC(=O)N(CCc2ccc(Cl)cc2)C1` (stereo not drawn), `CCCC(C)c1nnc(NC(=O)C2CC(=O)N(c3ccc(OCC)cc3)C2)s1` (stereo not drawn) is higher in inhibition: -0.05% for the first, 9.03% for the second.

First: CC(Sc1nnc(-c2cccs2)n1C1CC1)C(=O)NCC1CCCO1 (stereo not drawn)
Second: Cc1ccc2c(C)c(C(=O)N3CCN(c4ccncc4)CC3)oc2c1C
The inhibition of the first is lower: 3.19% for the first, 10.5% for the second.

Compared with `CC(C)n1c(O)c(N=Nc2ccccn2)c2ccccc21`, `CS(=O)(=O)c1ccccc1C(=O)Nc1ccc2sccc2c1` is lower in inhibition: 3.27% for the first, -4.05% for the second.

First: COC(C/C=C/C(=O)[C@@H](C)OCc1ccccc1)OC
Second: CC(O)CN(Cc1ccc(Cl)cc1)CC(C)O (stereo not drawn)
The inhibition of the first is lower: -4.04% for the first, 6.26% for the second.

First: CC(C)C(=O)N1CCN(CCN=CC2=C(O)CC(c3ccco3)CC2=O)CC1 (stereo not drawn)
Second: O=C(NC1CC1)C1=C[C@H](c2coc3ccccc3c2=O)C[C@H](OCCCCO)O1
The inhibition of the first is lower: -4.57% for the first, 2.33% for the second.

Going from `CCC(C)CCN1CCN=C1N(C)C` (stereo not drawn) to `CCn1c(C)nc2cc(C(=O)NNS(=O)(=O)c3ccc(C)cc3C)ccc21`, the inhibition falls from -3.18% to -9.72%.

Going from `C=CCn1c(-c2ccc(Cl)cc2)ccc(C#N)c1=O` to `N#C/C=C\Oc1ccc(Cl)cc1N`, the inhibition rises from -12.4% to -2.18%.

Work on `Cc1cc(F)ccc1S(=O)(=O)Nc1ncnc2scc(-c3ccc(F)cc3)c12` yielded an inhibition of -10.2%.

— PubChem BioAssay AID2606 (The Scripps Research Institute Molecular Screening Center, 2010)
